Measurements taken from PubChem BioAssay AID1907 (The Scripps Research Institute Molecular Screening Center, 2009).
The whole screen tested about 1,900 compounds, of which about 1,200 (63%) were called active. Rule as the data show it: active = inhibition above about 22%; inactive = the rest. The set was probably picked from earlier hits. Not all results are given here.

Test: cytotoxic compounds in IEC-6 epithelial cells, confirmation, cytotoxicity control, cell-based, luminescence (AID 1907);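 also: 0% = vehicle and 100% = reference cytotoxic drug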
Settings: IEC-6 rat intestinal epithelial viability, at 5 µM, hits give high values

Q: For `CC1=CC(=Cc2sc3ccccc3[n+]2C)C=C(C)O1`, which inhibition is on record?
A: The inhibition was 32.9% (active).

Q: With `Cc1cc2ccccn2c1C(C[N+](=O)[O-])c1c(F)cccc1Cl` (stereo not drawn) as the compound, how does the inhibition read?
A: Its inhibition is 10.8% (inactive).

Q: With `COc1cc(-n2c(=S)[nH]c3ccc(C)cc3c2=O)c(Cl)cc1Cl` as the compound, how does the inhibition read?
A: The inhibition was -14.8% (inactive).
